Assay results reported in PubChem BioAssay (Tox21).
Records with an inconclusive call do not appear. A call without a number means that no potency is given here. Some structures have more than one record in an assay (separate samples or runs), and their calls can disagree. The source made the active and inactive calls. Unless noted, calls follow the shape of the dose curve; as a rule, active = well fitted curve in the direction sought with a large enough effect in the repeat runs; inconclusive = weak or mixed curves; inactive = flat fitted curve, though single readings scatter.

Assays:
[1] = qHTS assay to test for compound auto fluorescence at 535 nm (green) in HEK293 cells (AID 720680)
[2] = qHTS assay to test for compound auto fluorescence at 460 nm (blue) in HEK293 cell free culture (AID 720681)
Method in brief: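 Test compounds were pinned into cell-free culture medium (DMEM with 10% FBS) and fluorescence was read directly at Ex/Em 405/460 nm. Signals were expressed as fluorescence equivalents of triamterene, with DMSO vehicle as control.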

[3] = qHTS assay to test for compound auto fluorescence at 535 nm (green) in HEK293 cell free culture (AID 720682)
Method in brief: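 Green-channel intensity (Ex/Em 485/535 nm) was recorded from compound-treated wells containing only DMEM with 10% FBS. Fluorescein provided the equivalency standard.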

[4] = qHTS assay to test for compound auto fluorescence at 590 nm (red) in HEK293 cell free culture (AID 720683)
Method in brief: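 Tox21 10K library compounds were pinned into cell-free DMEM with 10% FBS and fluorescence was read at excitation 540 nm. Activity is expressed as Rose Bengal sodium equivalency.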

[5] = qHTS assay to test for compound auto fluorescence at 590 nm (red) in HepG2 cell free culture (AID 720684)
Method in brief: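 Ex 540 / Em 590 nm read of compound in cell-free MEM (10% FBS). Rose Bengal sodium reference.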

[6] = qHTS assay to test for compound auto fluorescence at 460 nm (blue) in HepG2 cell free culture (AID 720685)
Method in brief: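 Cell-free plates of MEM plus 10% FBS received 23 nL compound or DMSO vehicle; blue-channel (405/460 nm) intensity scored against triamterene as reference fluorophore.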

[7] = qHTS assay to test for compound auto fluorescence at 535 nm (green) in HepG2 cell free culture (AID 720686)
[8] = qHTS assay to test for compound auto fluorescence at 460 nm (blue) in HepG2 cells (AID 720687)
Method in brief: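 Cells (2,000/well in MEM with 10% FBS) attached overnight at 37 C, then were exposed to compound or DMSO for 1 hr at 37 C, 5% CO2. Fluorescence read at Ex/Em 405/460 nm, expressed as triamterene-equivalent signal.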

[9] = target: Glucocorticoid receptor (Homo sapiens) (UniProt P04150); assay: qHTS assay to identify small molecule antagonists of the glucocorticoid receptor (GR) signaling pathway (AID 720692; active = well fitted inhibition curve with a large enough effect in the signal ratio in the repeat runs, not every such curve was filed as active; the % refers to the signal ratio; also: potency is read from the fitted curve at half-maximal effect)
Method in brief: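 Inhibition of dexamethasone-driven (5 nM final) beta-lactamase expression was measured in GRE-reporter HeLa cells over 18 h at 37C. Fluorescence was read after 2 h with the B/G FRET substrate at room temperature.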

[10] = target: Glucocorticoid receptor (Homo sapiens) (UniProt P04150); assay: qHTS assay to identify small molecule agonists of the glucocorticoid receptor (GR) signaling pathway (AID 720691; active = well fitted activation curve with a large enough effect in the signal ratio in the repeat runs, not every such curve was filed as active; the % refers to the signal ratio; also: potency is read from the fitted curve at half-maximal effect); settings: GR-bla HeLa, beta-lactamase reporter ratio, 18 h; activation: at 62.4 µM (top of the series)
Method in brief: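 Agonist-mode qHTS in HeLa cells stably expressing a glucocorticoid-response-element beta-lactamase reporter. Fluorescence intensity read with FRET substrate (2 h, room temperature) after 18 h compound treatment at 37 C.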

Sequence of Glucocorticoid receptor (Homo sapiens) (P04150 whole entry, looked up): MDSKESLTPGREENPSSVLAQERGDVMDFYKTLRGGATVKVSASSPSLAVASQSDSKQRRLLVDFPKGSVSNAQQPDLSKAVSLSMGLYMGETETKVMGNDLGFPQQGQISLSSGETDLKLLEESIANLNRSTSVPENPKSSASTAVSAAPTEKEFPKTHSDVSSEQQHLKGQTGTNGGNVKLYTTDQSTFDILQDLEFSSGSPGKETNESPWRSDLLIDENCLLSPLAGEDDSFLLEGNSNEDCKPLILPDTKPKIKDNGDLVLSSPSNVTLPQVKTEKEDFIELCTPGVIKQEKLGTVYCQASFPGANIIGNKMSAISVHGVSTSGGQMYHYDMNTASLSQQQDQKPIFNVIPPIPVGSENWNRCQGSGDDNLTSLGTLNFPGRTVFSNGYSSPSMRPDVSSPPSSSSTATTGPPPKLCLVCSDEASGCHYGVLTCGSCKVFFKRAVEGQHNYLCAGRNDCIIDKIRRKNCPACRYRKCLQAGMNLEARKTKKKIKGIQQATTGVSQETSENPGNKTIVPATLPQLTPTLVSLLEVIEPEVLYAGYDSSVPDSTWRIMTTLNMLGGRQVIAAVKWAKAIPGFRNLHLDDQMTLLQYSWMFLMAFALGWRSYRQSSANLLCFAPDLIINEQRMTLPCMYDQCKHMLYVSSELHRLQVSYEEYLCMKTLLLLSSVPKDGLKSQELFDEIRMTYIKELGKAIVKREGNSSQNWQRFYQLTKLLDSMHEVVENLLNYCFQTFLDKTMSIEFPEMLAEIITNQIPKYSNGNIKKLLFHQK

Compound: COC(=O)C1=C(C#N)NC(C)=C(C(=O)OC(C)C)C1c1cccc([N+](=O)[O-])c1 (stereo unspecified)
- Potency [1]: inactive
- Potency [2]: inactive
- Potency [3]: inactive
- Potency [4]: inactive
- Potency [5]: inactive
- outcome [6]: inactive
- Potency [7]: inactive
- outcome [8]: inactive
- Potency [9]: 19 µM (active)

Compound: O=P(O)(O)OC(Cn1cncn1)(Cn1cncn1)c1ccc(F)cc1F
- Potency [1]: inactive
- Potency [2]: inactive
- Potency [3]: inactive
- Potency [4]: inactive
- Potency [5]: inactive
- outcome [6]: inactive
- Potency [7]: inactive
- outcome [8]: inactive
- Potency [9]: inactive

Compound: CN[C@@H]1[C@@H](O)[C@@H](O[C@@H]2[C@@H](O)[C@H](OC3OC(CN)=CCC3N)[C@@H](N)C[C@H]2N)OC[C@]1(C)O (stereo partly specified)
- Potency [1]: inactive
- Potency [2]: inactive
- Potency [3]: inactive
- Potency [4]: inactive
- Potency [5]: inactive
- outcome [6]: inactive
- Potency [7]: inactive
- outcome [8]: inactive
- Potency [9]: inactive

Compound: CCC(Cc1c(I)cc(I)c(O)c1I)C(=O)O (stereo unspecified)
- Potency [1]: inactive
- Potency [2]: inactive
- Potency [3]: inactive
- Potency [4]: inactive
- Potency [5]: inactive
- outcome [6]: inactive
- outcome [8]: inactive
- Potency [10]: inactive

Compound: CN1CCC(CN2c3ccccc3Sc3ccccc32)C1 (stereo unspecified)
- Potency [1]: inactive
- Potency [2]: inactive
- Potency [3]: inactive
- Potency [4]: inactive
- Potency [5]: inactive
- outcome [6]: inactive
- outcome [8]: inactive

Compound: CC1=C(/C=C/C(C)=C/C=C/C(C)=C/C(=O)Oc2c(C)c(C)c3c(c2C)CC[C@@](C)(CCC[C@H](C)CCC[C@H](C)CCCC(C)C)O3)C(C)(C)CCC1
- Potency [1]: inactive
- Potency [2]: inactive
- Potency [3]: inactive
- Potency [4]: inactive
- Potency [5]: inactive
- outcome [6]: inactive
- outcome [8]: inactive
- Potency [10]: inactive

Compound: CCCCCCC(=O)O[C@H]1CC[C@H]2[C@@H]3CCc4cc(O)ccc4[C@H]3CC[C@]12C
- Potency [1]: inactive
- Potency [2]: inactive
- Potency [3]: inactive
- Potency [4]: inactive
- Potency [5]: inactive
- outcome [6]: inactive
- Potency [7]: inactive
- outcome [8]: inactive
- Potency [9]: 7.56 µM (active)

Compound: C=Cc1c(C)c2cc3nc(cc4[nH]c(cc5nc(cc1[nH]2)C(C)=C5CCC(=O)OC)c(CCC(=O)O)c4C)[C@@]1(C)C3=CC=C(C(=O)OC)[C@H]1C(=O)OC
- Potency [1]: inactive
- Potency [2]: inactive
- Potency [3]: inactive
- Potency [4]: inactive
- Potency [5]: inactive
- outcome [6]: inactive
- outcome [8]: inactive
- Potency [10]: inactive

Compound: COCC1=C(C(=O)OC(C)OC(=O)OC(C)C)N2C(=O)[C@@H](NC(=O)/C(=N\OC)c3csc(N)n3)[C@H]2SC1 (stereo partly specified)
- Potency [1]: inactive
- Potency [2]: inactive
- Potency [3]: inactive
- Potency [4]: inactive
- Potency [5]: inactive
- outcome [6]: inactive
- outcome [8]: inactive

Compound: CCN(CC)CCOC(=O)c1ccc(N)cc1Cl
- Potency [1]: inactive
- Potency [2]: inactive
- Potency [3]: inactive
- Potency [4]: inactive
- Potency [5]: inactive
- outcome [6]: inactive
- Potency [7]: inactive
- outcome [8]: inactive
- Potency [9]: inactive

Compound: CCCCCCCCCCCCCCCCCCCCCCO
- Potency [1]: inactive
- Potency [2]: inactive
- Potency [3]: inactive
- Potency [4]: inactive
- Potency [5]: inactive
- outcome [6]: inactive
- outcome [8]: inactive
- Potency [10]: inactive
- Potency [9]: inactive

Compound: OC1OC[C@@H](O)[C@H](O)[C@@H]1O (stereo partly specified)
- Potency [1]: inactive
- Potency [2]: inactive
- Potency [3]: inactive
- Potency [4]: inactive
- Potency [5]: inactive
- outcome [6]: inactive
- outcome [8]: inactive

Compound: CCCCCCCCCCCCCCCCCCOP(=O)([O-])OC1CC[N+](C)(C)CC1
- Potency [1]: inactive
- Potency [2]: inactive
- Potency [3]: inactive
- Potency [4]: inactive
- Potency [5]: inactive
- outcome [6]: inactive
- Potency [7]: inactive
- outcome [8]: inactive
- Potency [9]: inactive

Compound: CCOC(=O)[C@H](CCc1ccccc1)N[C@H]1CCCN2CCC[C@@H](C(=O)O)N2C1=O
- Potency [1]: inactive
- Potency [2]: inactive
- Potency [3]: inactive
- Potency [4]: inactive
- Potency [5]: inactive
- outcome [6]: inactive
- Potency [7]: inactive
- outcome [8]: inactive
- Potency [9]: inactive

Compound: CC(O)[C@@H]1NC(=O)[C@H](Cc2ccccc2)NC(=O)[C@H](C(C)O)NC(=O)[C@H](CCCCN)NC(=O)[C@H](Cc2c[nH]c3ccccc23)NC(=O)[C@H](Cc2ccccc2)NC(=O)[C@H](Cc2ccccc2)NC(=O)[C@H](CC(N)=O)NC(=O)[C@H](CCCCN)NC(=O)[C@@H](NC(=O)CNC(=O)[C@H](C)N)CSSC[C@@H](C(=O)O)NC(=O)[C@H](CO)NC1=O (stereo partly specified)
- Potency [1]: inactive
- Potency [2]: inactive
- Potency [3]: inactive
- Potency [4]: inactive
- Potency [5]: inactive
- outcome [6]: inactive
- outcome [8]: inactive

Compound: CC(C)CN(C[C@@H](O)[C@H](Cc1ccccc1)NC(=O)O[C@@H]1CCOC1)S(=O)(=O)c1ccc(N)cc1
- Potency [1]: inactive
- Potency [2]: inactive
- Potency [3]: inactive
- Potency [4]: inactive
- Potency [5]: inactive
- outcome [6]: inactive
- outcome [8]: inactive
- Potency [10]: inactive
- Potency [9]: inactive

Compound: C#C[C@]1(O)CC[C@H]2[C@@H]3CCC4=CCCC[C@@H]4[C@H]3C(=C)C[C@@]21CC
- Potency [1]: inactive
- Potency [2]: inactive
- Potency [3]: inactive
- Potency [4]: inactive
- Potency [5]: inactive
- outcome [6]: inactive
- outcome [8]: inactive

Compound: O=C(OC1C[C@@H]2CC3C[C@H](C1)N2CC3=O)c1c[nH]c2ccccc12 (stereo partly specified)
- Potency [1]: inactive
- Potency [2]: inactive
- Potency [3]: inactive
- Potency [4]: inactive
- Potency [5]: inactive
- outcome [6]: inactive
- outcome [8]: inactive
- Potency [10]: inactive
- Potency [9]: inactive

Compound: CO[C@@H]1[C@@H](O[C@@H]2O[C@H](C)[C@@H](O[C@H]3C[C@@](C)(O)[C@@H](OC(=O)CC(C)C)[C@H](C)O3)[C@H](N(C)C)[C@H]2O)[C@@H](CC=O)C[C@@H](C)[C@@H](O)/C=C/C=C/C[C@@H](C)OC(=O)C[C@H]1O
- Potency [1]: inactive
- Potency [2]: inactive
- Potency [3]: inactive
- Potency [4]: inactive
- Potency [5]: inactive
- outcome [6]: inactive
- outcome [8]: inactive
- Potency [10]: 4.25 µM (active) and inactive
- Potency [9]: inactive

Compound: C#C[C@]1(O)CC[C@H]2[C@@H]3CCC4=C(CCC(=O)C4)[C@H]3CC[C@@]21C
- Potency [1]: inactive
- Potency [2]: inactive
- Potency [3]: inactive
- Potency [4]: inactive
- Potency [5]: inactive
- outcome [6]: inactive
- Potency [7]: inactive
- outcome [8]: inactive

Compound: CS(=O)(=O)c1ccc(C2=C(c3ccccc3)C(=O)OC2)cc1
- Potency [1]: inactive
- Potency [2]: inactive
- Potency [3]: inactive
- Potency [4]: inactive
- Potency [5]: inactive
- outcome [6]: inactive
- outcome [8]: inactive
- Potency [10]: inactive
- Potency [9]: inactive
